An excerpt weighted towards active compounds, which were near 19% of everything screened.
TDP1 inh: qHTS Assay for Inhibitors of Tyrosyl-DNA Phosphodiesterase (TDP1); 350,000 tested, 0.28% active; recombinant TDP1, AlphaScreen DNA substrate cleavage; AID 485290, 2010; Tyrosyl-DNA phosphodiesterase 1 (Homo sapiens), Q9NUW8; Potency, µM (series often up to 130 µM), for inactives: top-dose activity change, negative = inhibition, usual class: inhibitors; also: potency is read from the fitted curve at half-maximal effect; nearly all actives have a fitted effect of over 40% in size
Target sequence (Q9NUW8 whole entry, looked up): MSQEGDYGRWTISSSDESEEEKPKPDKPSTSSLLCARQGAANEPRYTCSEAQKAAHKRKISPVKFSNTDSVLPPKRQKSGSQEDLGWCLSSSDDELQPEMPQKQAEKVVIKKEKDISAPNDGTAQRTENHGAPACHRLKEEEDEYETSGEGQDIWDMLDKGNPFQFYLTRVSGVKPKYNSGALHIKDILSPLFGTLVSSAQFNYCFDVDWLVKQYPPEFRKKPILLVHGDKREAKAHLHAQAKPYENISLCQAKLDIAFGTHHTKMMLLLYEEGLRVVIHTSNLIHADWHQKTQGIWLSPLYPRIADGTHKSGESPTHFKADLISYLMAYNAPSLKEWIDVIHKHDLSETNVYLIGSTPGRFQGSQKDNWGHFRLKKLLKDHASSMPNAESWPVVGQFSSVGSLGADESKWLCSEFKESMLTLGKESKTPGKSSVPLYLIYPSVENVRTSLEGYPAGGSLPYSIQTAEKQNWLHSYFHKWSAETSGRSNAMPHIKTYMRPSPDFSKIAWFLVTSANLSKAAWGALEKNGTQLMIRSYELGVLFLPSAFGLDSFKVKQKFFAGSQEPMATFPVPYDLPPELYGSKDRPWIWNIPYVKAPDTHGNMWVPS
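Signal: AlphaScreen proximity between streptavidin donor and anti-FITC acceptor beads on intact substrate. Reaction: Tdp1 1 nM, substrate 15 nM final, 5 min RT after 15 min compound preincubation.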
TDP1 cell noCPT: qHTS for Inhibitors of human tyrosyl-DNA phosphodiesterase 1 (TDP1): qHTS in cells in absence of CPT; DT40 Tdp1-/- hTDP1 cells, no CPT, ATP luminescence, 48 h; 420,000 tested, 15% active; Potency, µM (series often up to 46.2 µM), for inactives: top-dose activity change, negative = growth inhibition, usual class: inhibitors; AID 686978, 2013; also: potency is read from the fitted curve at half-maximal effect; nearly all actives have a fitted effect of over 55% in size
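Luminescent ATP content (CellTiter-Glo) served as the growth readout. Knockout chicken DT40 cells expressing human TDP1 were exposed to compounds without camptothecin for a minimum 48 hr at 37 °C.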
DT40 TDP1 CPT: qHTS for Inhibitors of human tyrosyl-DNA phosphodiesterase 1 (TDP1): qHTS in cells in presence of CPT | chicken DT40 Tdp1-/-;hTDP1 cells + 20 nM CPT, ATP luminescence, 48 h | 420,000 tested, 12% active | Potency, µM (highest dose often 46.2 µM), without a hit: at the top dose activity change, negative = growth inhibition, hits mostly inhibitors | AID 686979, 2013; also: potency is read from the fitted curve at half-maximal effect; nearly all actives have a fitted effect of over 55% in size
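Cell growth measured by CellTiter-Glo luminescence after a minimum 48 h, 37 C compound exposure with 20 nM CPT in Tdp1-knockout DT40 cells stably expressing hTDP1, seeded 400/well; qHTS titration format.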
IL-1B inflam inh: qHTS for Inhibitors of Inflammasome Signaling: IL-1-beta AlphaLISA Primary Screen. THP-1 LPS/ATP IL-1B secretion, AlphaLISA, 16 h; stronger effect = lower value. activity change, % at 57.5 µM. 360,000 tested, 4.7% active. AID 743279, 2014; in the data active = activity change below about -50%; inconclusive = mostly about -30% to -49%
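THP-1 cells pretreated 1 hr with compounds (up to 57.5 uM final), then stimulated with LPS (250 ng/mL final) plus ATP (1.25 mM final); secreted IL-1B measured by AlphaLISA after 16 hr, decreased signal indicating inhibition.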
ELG1 repair inh: qHTS screen for small molecules that inhibit ELG1-dependent DNA repair in human embryonic kidney (HEK293T) cells expressing luciferase-tagged ELG1; HEK293T ELG1-luciferase reporter, luminescence, 16 h; DNA damage induced by 5-fluorouridine; Potency, µM (titrated, usually from 46.1 µM), for the others: top-dose activity change, negative = inhibition, most hits filed as inhibitors; 330,000 tested, 2.3% active; also: potency is read from the fitted curve at half-maximal effect; nearly all actives have a fitted effect of over 55% in size
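Luminescence from the luciferase reporter, measured 30 min after ONE-Glo reagent at room temperature, was the read-out. Beforehand, 2,000 cells per well were exposed for 16 hr at 37 °C to 5-fluorouridine together with compound or vehicle.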
Giardia kill: Small Molecules that selectively kill Giardia lamblia: qHTS; activity change, % at 7.66 µM, hits read low; Giardia lamblia trophozoite viability; 340,000 tested, 0.15% active; in the data active = activity change below about -80%; inconclusive = between about -30% and that limit;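 also: parasites exposed to compound for two days anaerobically before the ATP read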
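Giardia trophozoites, 100 cells per well, were exposed to compounds for 48 hrs at 37 deg C under anaerobic conditions; viability was then read as ATP content by bioluminescence after 15-30 min at room temperature.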
Starred values were filed as active, the others as inactive; i = inactive; ? = inconclusive; / = no result given; [ ] = dose if it differs, or a comment. Unless noted, calls follow the shape of the dose curve; as a rule, active = well fitted curve in the direction sought with a large enough effect; inconclusive = small, poorly fitted or top-dose-only effect, or another doubt; inactive = no such curve, though single readings can be large; an effect the other way counts as inactive or inconclusive. % is scaled to controls: 0 for no effect and ±100 for the full control effect.

SMILES	TDP1 inh	TDP1 cell noCPT	DT40 TDP1 CPT	IL-1B inflam inh	ELG1 repair inh	Giardia kill
COc1ccccc1CCC(=O)Nc1cc(S(=O)(=O)N2CCOCC2)ccc1N1CCCC1	8.4%	29.1µM*	?	-24.3	19.9%	24.8
O=c1c2c(C(F)(F)F)cc(C(F)(F)F)nc2[nH]n1-c1ccccc1	9.3%	?	14.1µM*	-74.9*	25.9µM*	-4.5
COc1ccc(Cl)cc1NC(=O)CN1CCN(S(=O)(=O)N2CCC(C)CC2)CC1	3.8%	?	-10.7%	-23.3	?	16.8
COc1cc(/C=N/NC(=O)Cc2cccs2)c([N+](=O)[O-])cc1OC	8.0%	-23.1%	-17.0%	5.3	?	6.5
Cc1cc(Cl)ccc1C(O)c1ncc(-c2cccc3ccccc23)[nH]1 (stereo not given)	/	?	?	-27.4	/	/
Cc1ccc(S(=O)(=O)N2[C@H](CC(=O)OCc3ccccc3)OC[C@@H]2C(C)C)cc1	/	23.1µM*	20.6µM*	-22.0	/	/
Cc1cc(C(=O)N2CCN(C(c3ccccc3)c3ccccc3)CC2)on1	5.9%	23.1µM*	8.2µM*	-16.5	-7.1%	0.5
CCN(CC)C(=O)C1CCN(Cc2ccc(OCc3ccccc3)cc2)CC1	/	-22.5%	-28.6%	-56.8*	-7.0%	-17.8
O=C(NCCc1nc2ccccc2n1Cc1c(F)cccc1Cl)c1ccco1	8.6%	?	?	/	/	/
COc1cccc(CC2(CO)CCCN(Cc3ccc(-c4ccco4)cc3)C2)c1 (stereo not given)	/	20.6µM*	23.1µM*	7.0	12.3%	5.8
O=C(CC1N=C2c3ccccc3N=C(SCc3ccc(Cl)cc3)N2C1=O)NCc1cccs1 (stereo not given)	4.4%	-19.0%	-28.8%	/	/	/
CCCCc1nnc(NC(=O)C2CCN(c3ncnc4sc(C)c(C)c34)CC2)s1	/	?	?	30.5	-23.9%	-9.1
CC(=O)c1nn(-c2ccc(Br)cc2)cc1C(=O)c1ccccc1	10.5%	-25.9%	4.6%	0.0	-14.9%	-21.9
CNC(=O)c1cn2c3c(ccc(Cl)c3c1=O)OC(C)C2 (stereo not given)	/	4.8%	15.6%	-5.3	/	-29.6
CCOC(=O)N1CCC(NC(=O)c2ccc(CS(=O)(=O)c3ccccc3C)o2)CC1	7.8%	-23.5%	-21.1%	-12.8	-21.2%	-16.0
CCCn1c(CCC(=O)Nc2cc(C(=O)OC)cc(C(=O)OC)c2)nc2cccnc21	3.8%	?	29.1µM*	/	/	/
O=C(NCC(c1ccc2c(c1)OCO2)N1CCN(c2ccccc2)CC1)C(=O)Nc1cccc(F)c1 (stereo not given)	7.7%	?	-19.5%	/	/	/
Cc1nn(Cc2ccccc2)c2c1C(c1cccc(Cl)c1)C(C#N)=C(N)O2 (stereo not given)	5.0%	18.4µM*	23.1µM*	62.0	?	6.2
c1ccc(CSc2ncn[nH]2)nc1	0.0%	-4.7%	14.4%	0.0	7.5%	3.3
CC1CCCCN1c1nc(-c2ccc(C(C)(C)C)cc2)nc2ccccc12 (stereo not given)	-1.3%[12.3 µM]	?	?	/	/	/
CCCn1c(C)cc(C(=O)COC(=O)c2ccc[nH]c2=O)c1C	-5.5%	?	-25.8%	-10.4	?	-28.0
CC(C)C(NC(=O)c1ccccc1)c1nnc(SCC(=O)NC2CCCC2)n1C (stereo not given)	10.6%	-39.6%	-1.7%	-1.1	8.2%	20.8
Nc1c(C(=O)NC2CC2)sc2nc3c(c(-c4ccco4)c12)CC/C3=C/c1ccco1	0.0%	16.4µM*	18.4µM*	-74.7*	6.0%	1.9
Cc1ccc(Cn2cc(CN3CC(N4CCN(Cc5cccc(C)c5)CC4)CS3(=O)=O)nn2)cc1 (stereo not given)	/	?	?	-4.7	/	/

Compound activity as filed in PubChem BioAssay.
